Measurements taken from PubChem BioAssay AID1159580 (chemical genetic matrix, 2015).
Values joined by “and” are separate entries in the source; they are usually repeats but may differ in a detail not shown here. Identical values can stand only once. Out of some 5,500 compounds screened, about 2,000 (36%) were called active. Another 18% or so got no clear call; they are omitted. Cut-off read from the data, not from the text of the source: active = normalized growth mostly below about 0.91 (no sharp cut-off); inconclusive = no clear call, values can overlap the other calls; inactive = mostly above about 0.92. The list shows a part of the results.

Experiment: chemical genetic growth profiling, strain panel (AID 1159580);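 note: tested at 20 µM; growth read once vehicle control cultures reached saturation at 30 °C; 1 = growth at the plate median or of vehicle wells; lower values mean less growth of the strain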
Conditions: S. cerevisiae deletion strains, growth OD

Measured: normalized growth

CC(=O)O[C@H]1C(=O)[C@@]2(C)C([C@H](OC(=O)c3ccccc3)[C@]3(O)C[C@H](OC(=O)[C@H](O)[C@@H](NC(=O)c4ccccc4)c4ccccc4)C(C)=C1C3(C)C)[C@]1(OC(C)=O)CO[C@@H]1C[C@@H]2O (stereo partly specified)
active: locus YDL192W, strain arf1, hits give low values 1.14 [resistant] | locus YDR502C, strain sam2, hits give low values 1.16 [resistant] | locus YER155C, strain BEM2 (second series), hits give low values 0.824 | locus YHR200W, strain rpn10, hits give low values 1.17 [resistant] | locus YIR030C, strain dcg1, hits give low values 1.09 [resistant] | locus YJL168C, strain set2, hits give low values 1.07 [resistant]
inactive: locus YAL013W, strain DEP1, hits give low values 1.08 | locus YAL021C, strain ccr4, hits give low values 0.995 | locus YAL026C, strain drs2, hits give low values 0.979 | locus YAL030W, strain snc1, hits give low values 1 | locus YBL061C, strain skt5, hits give low values 1.01 | locus YBR009C, strain hhf1, hits give low values 0.989 | locus YBR021W, strain FUR4, hits give low values 1.05 | locus YBR023C, strain chs3, hits give low values 1.01 | locus YBR171W, strain sec66, hits give low values 0.991 | locus YBR229C, strain ROT2, hits give low values 1.02 | locus YBR231C, strain swc5, hits give low values 1.02 | locus YBR279W, strain paf1, hits give low values 0.994 | locus YCL011C, strain gbp2, hits give low values 1.02 | locus YCL016C, strain dcc1, hits give low values 1.04 | locus YCL029C, strain bik1, hits give low values 1.05 | locus YCL061C, strain MRC1, hits give low values 1.01 | locus YCL069W, strain vba3, hits give low values 1.01 | locus YCR088W, strain abp1, hits give low values 1 | locus YDL005C, strain med2, hits give low values 1 | locus YDL035C, strain GPR1, hits give low values 1.06 | locus YDL040C, strain nat1, hits give low values 1 | locus YDL074C, strain BRE1, hits give low values 1.05 | locus YDL101C, strain DUN1, hits give low values 1.03 | locus YDL134C, strain PPH21, hits give low values 1.03 | locus YDL185W, strain tfp1, hits give low values 0.936 | locus YDR001C, strain nth1, hits give low values 1.02 | locus YDR069C, strain doa4, hits give low values 0.975 | locus YDR101C, strain arx1, hits give low values 1.07 | locus YDR137W, strain rgp1, hits give low values 1.02 | locus YDR150W, strain NUM1, hits give low values 1.03 | locus YDR159W, strain sac3, hits give low values 0.975 | locus YDR162C, strain NBP2, hits give low values 1.04 | locus YDR195W, strain ref2 0.994 | locus YDR297W, strain sur2, hits give low values 0.996 | locus YDR318W, strain mcm21, hits give low values 1.07 | locus YDR334W, strain swr1, hits give low values 1 | locus YDR335W, strain msn5, hits give low values 1 | locus YDR388W, hits give low values 1.06 | locus YDR392W, strain spt3, hits give low values 0.79 | locus YEL003W, strain gim4, hits give low values 0.979 | locus YEL037C, strain rad23, hits give low values 1.02 | locus YEL061C, strain CIN8 (second series), hits give low values 0.989 | locus YEL061C, strain CIN8, hits give low values 1.05 | locus YER015W, strain faa2, hits give low values 0.997 | locus YER016W, strain bim1, hits give low values 1.01 | locus YER110C, hits give low values 1.1 | locus YER111C, strain swi4, hits give low values 1.02 | locus YER155C, strain BEM2, hits give low values 1.03 | locus YER167W, strain BCK2, hits give low values 1.04 | locus YFR010W, strain ubp6, hits give low values 0.988 | locus YGL078C, strain dbp3, hits give low values 1.02 | locus YGL086W, strain mad1, hits give low values 0.944 | locus YGL167C, strain pmr1, hits give low values 0.994 | locus YGL173C, strain kem1, hits give low values 1 | locus YGL227W, strain vid30, hits give low values 1.02 | locus YGL240W, strain doc1, hits give low values 0.968 | locus YGL248W, strain PDE1, hits give low values 1.03 | locus YGL253W, strain hxk2, hits give low values 0.95 | locus YGR078C, strain PAC10, hits give low values 1.04 | locus YGR135W, strain pre9, hits give low values 1.05 | locus YGR229C, strain SMI1, hits give low values 1.13 | locus YGR252W, strain gcn5, hits give low values 1.13 | locus YHR013C, strain ard1, hits give low values 0.991 | locus YHR027C, strain rpn1, hits give low values 0.988 | locus YHR030C, strain SLT2, hits give low values 1.03 and 0.96 | locus YHR079C, strain IRE1 (second series), hits give low values 1.03 | locus YHR079C, strain IRE1, hits give low values 1 | locus YHR094C, strain hxt1, hits give low values 1.05 | locus YHR129C, strain ARP1, hits give low values 1.03 | locus YHR142W, strain chs7, hits give low values 1 | locus YIL066C, strain RNR3, hits give low values 1.03 | locus YIL073C, strain SPO22, hits give low values 1.04 | locus YIL125W, strain kgd1, hits give low values 1.06 | locus YJL092W, strain hpr5, hits give low values 1.01 | locus YJL095W, strain BCK1 (second series), hits give low values 1 | locus YJL095W, strain BCK1, hits give low values 1.03 and 0.973 | locus YJL115W, strain asf1, hits give low values 1.01 | locus YJL129C, strain trk1, hits give low values 0.992 | locus YJL134W, strain LCB3, hits give low values 1.03 | locus YJL154C, strain vps35, hits give low values 1 | locus YJL164C, strain tpk1, hits give low values 0.969 | locus YJL166W, strain qcr8, hits give low values 1.01 | locus YJL187C, strain SWE1 (second series), hits give low values 1.03 | locus YJL187C, strain SWE1, hits give low values 0.986 | locus YJR043C, strain POL32, hits give low values 1.06
